# “And” between values parts separate entries of the source, which are not always exact repeats. Equal values may be shown once. A structure can be active in one record and inactive in another. The source made the active and inactive calls. Rule for the calls: active = hit-call score of the fitted dose curve at least 0.9, where 1 is the maximum; inactive = score below 0.9.
# Assay: ATG_TAL_CIS: Attagene CIS-FACTORIAL HepG2 Assay for human TAL Basal Promoter (AID 2282966)
# Conditions: HepG2 Attagene cis-factorial TAL promoter reporter; actives raise or lower the signal
# Protocol: ATG_CIS is a cell-based, multiplexed-readout assay that uses HepG2, a human liver cell line, with measurements taken at 24 hours after chemical dosing in a 24-well plate.ATG_TAL_CIS is one of 52 assay component(s) measured or calculated from the ATG_CIS assay. It is designed to make measurements of mRNA induction, a form of inducible reporter, as detected with fluorescence intensity signals by Reverse transcription polymerase chain reaction (RT-PCR) and Capillary electrophoresis technology.Data from the assay component ATG_TAL_CIS was analyzed into 1 assay endpoint. This assay endpoint, ATG_TAL_CIS, was analyzed with bidirectional fitting relative to DMSO as the negative control and baseline of activity. Using a type of inducible reporter, measures of mRNA for gain or loss-of-signal activity can be used to understand the background control at the transcription factor-level as they relate to the gene . Furthermore, this assay endpoint can be referred to as a secondary readout, because this assay has produced multiple assay endpoints where this one serves a background control function. To generalize the intended target to other relatable targets, this assay endpoint is annotated to the background measurement intended target family, where the subfamily is internal marker.
# Human liver HepG2 cells are transiently transfected with multiple reporter transcription units (MRTUs) in 6-well plates using FuGene 6 reagent (Roche; 3 ml FuGene/1 mg DNA). The MRTU constructs are regulated by a cis-regulating element (promoter). […] A major difference between the CIS and TRANS system is that in CIS activities of endogenous TFs are measured, whereas the TRANS assay evaluates changes in activities of exogenous, chimeric NR-Gal4 proteins. […] At the end of 24 hour incubation, total RNA was isolated using TriZol reagent (Invitrogen). The isolated RNA is then reverse-transcribed using oligo(dT) primer and Mo-MLV reverse transcriptase (Invitrogen) with DNAse I (Ambion) treatment for 30 min. The one-tenth of the produced cDNA was amplified by PCR using Taq DNA polymerase (Invitrogen) and two reporter sequence-specific primers. The PCR products were fluorescently labeled by primer extension with 6-arboxyfluorescein (6-FAM) 5'-labeled reporter sequence-specific primer (2 min at 95 C, 20 s at 68 C and 10 min at 72 C) and these products were digested with 5U of HpaI (New England Biolabs) for 2h at 37 C. The fragments were purified using Qiaquick PCR columns (Qiagen), analyzed on an ABI 3130xL genetic analyzer (Applied Biosystems) with peak positions identified by using a set of X-rhodamine (ROX)-labeled MapMarker1000 molecular weight standards (BioVentures). The raw capillary electrophoresis data was processed using Attagraph software (Attagene).
Structure (SMILES),outcome,AC50
C=CCCCCCCCCC(=O)OCC,inactive,–
Nc1ccc(N)c([N+](=O)[O-])c1,inactive,–
CC=CC(=O)C1=C(C)C=CCC1(C)C,inactive,–
CCOCC(C)O (stereo not given),inactive,–
CCCCCCCC(=O)N(C)C,inactive,–
Cc1ccc(C(C)(C)O)cc1,inactive,–
C#C[C@]1(O)CC[C@H]2[C@@H]3CCc4cc(O)ccc4[C@H]3CC[C@@]21C,inactive,152 µM (active) and 78.2 µM (active)
NC(=O)c1cnccn1,inactive,–
CCCc1ccc(N)cc1,inactive,–
CC1=CCC(=C(C)C)CC1,inactive,–
CCCC[N+](C)(CCCC)CCCC,inactive,–
C[C@H](CCC(=O)O)[C@H]1CC[C@H]2[C@@H]3CC[C@@H]4C[C@H](O)CC[C@]4(C)[C@H]3CC[C@]12C,inactive,–
OC[C@H]1O[C@@H](O[C@H]2[C@H](O)[C@@H](O)[C@H](O)O[C@@H]2CO)[C@H](O)[C@@H](O)[C@H]1O,inactive,–
O=[N+]([O-])c1cc(N(CCO)CCO)ccc1NCCO,inactive,–
c1ccc(Sc2ccccc2)cc1,inactive,–
OCC=Cc1ccccc1,inactive,–
NC(=O)NC(N)=O,inactive,–
CC(=N[Si](C)(C)C)O[Si](C)(C)C,inactive,–
CC(C)COC(=O)c1ccccc1O,inactive,–
NCCN1CCNCC1,inactive,–

Structure (SMILES),outcome,AC50
NC(N)=S,inactive,–
CCn1cc(C(=O)O)c(=O)c2ccc(C)nc21,inactive,–
N#CCCNCCC#N,inactive,–
CCCCCCCCCO,inactive,–
C1=COCCC1,inactive,–
COC(=O)C(C)Oc1ccc(Oc2ncc(C(F)(F)F)cc2Cl)cc1 (stereo not given),inactive,–
OC[C@@H](O)[C@H](O)[C@@H](O)[C@@H](O)CO,inactive,–
CC(C)(O)CCc1ccccc1,inactive,–
O=S1(=O)CC=CC1,inactive,–
CCCCOCCOCCOCCO,inactive,–
CC(=O)CCc1ccc(O)cc1,inactive,–
O=C(O)C1=NN(c2ccc(S(=O)(=O)O)cc2)C(=O)C1,inactive,–
CC(=O)CCC=C(C)CCC=C(C)C,inactive,–
CCO[Si](CC)(OCC)OCC,inactive,–
COc1ccc2[nH]cc(CCNC(C)=O)c2c1,inactive,–
CCCCC1CCCCC(=O)O1 (stereo not given),inactive,–
O=S(=O)(O)c1cc(S(=O)(=O)O)c2c(N=Nc3ccccc3)c(O)ccc2c1,inactive,–
Brc1cc(Br)cc(Br)c1,inactive,–
CC(=O)CCC(=O)O,inactive,–

# Reference: PubChem BioAssay (EPA / NIEHS)
